Screens from PubChem.
Vc quorum ag – inducers of Vibrio cholerae quorum light production without autoinducers; activation, % at 18.7 µM; 0.16% of 350,000 active; V. cholerae BH1578 lux reporter, luminescence, 6 h; in the data active means activation mostly above about 9.7%, no sharp cut-off
FBA Mtb inh – Mtb fructose-bisphosphate aldolase inhibition; purified M. tuberculosis FBA, fluorescence read-out; AID 588726; 2.3% of 360,000 active; P9WQA3; inhibition, % at 1 µM
Target sequence (P9WQA3 whole entry, looked up): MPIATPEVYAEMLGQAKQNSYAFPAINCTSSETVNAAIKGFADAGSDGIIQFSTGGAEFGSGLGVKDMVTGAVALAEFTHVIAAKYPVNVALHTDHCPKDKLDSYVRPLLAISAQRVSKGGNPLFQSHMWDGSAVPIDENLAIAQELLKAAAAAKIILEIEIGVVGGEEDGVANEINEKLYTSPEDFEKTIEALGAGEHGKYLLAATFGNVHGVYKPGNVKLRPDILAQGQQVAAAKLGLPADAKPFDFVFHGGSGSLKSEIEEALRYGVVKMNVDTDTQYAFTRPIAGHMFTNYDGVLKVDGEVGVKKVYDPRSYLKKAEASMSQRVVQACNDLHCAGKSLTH
GDH-TPI counter-1 – inhibits GDH-TPI coupling enzymes, artifact for Mtb FBA screen; GDH-TPI coupled enzyme counterscreen, NADH absorbance; inhibition, % at 4.8 µM; 1.2% of 360,000 active; AID 588335; in the data active means inhibition above about 30%
CCHFV vOTU inh – blocks the CCHF virus ovarian tumor domain protease. inhibition, % at 11.5 µM. 0.55% of 370,000 active. AID 651958. CCHFV vOTU protease, Pep-AMC fluorescence; in the data active means inhibition above about 30%
Mtb FBA confirm – Mtb FBA inhibition, confirmed | shares compounds with FBA Mtb inh | purified M. tuberculosis FBA, fluorescence read-out | inhibition, % at 1 µM | 78% of 5,600 active | AID 651616
GDH-TPI counter-2 – inhibits GDH-TPI coupling enzymes, flagging Mtb FBA hits. shares compounds with FBA Mtb inh. GDH-TPI coupled enzyme counterscreen, fluorescence. inhibition, % at 1 µM. 81% of 5,600 active. AID 652141; in the data active means inhibition above about 10%
Large screens that a line does not name were inactive (follow-up assays come after a bar, where shown). Only some compounds are listed: those with a hit (about 3.9% of all), similar ones and a draw of the others. Unless noted, no stated cut-off is given here; in the data, active means inhibition above about 27%; inactive means the rest.

COCCNC(=O)c1ccc(-c2cn[nH]c2)c2ccoc12	FBA Mtb inh 56.6 | Mtb FBA confirm 43.5 | GDH-TPI counter-2 36.6
O=C(O)c1ccccc1-c1ccccc1C(=O)Nc1ccc(-c2nc3cc(Cl)ccc3o2)cc1	none
CCC(CO)NC(=O)C1C=C2c3cccc4[nH]cc(c34)CC2N(C)C1 (stereo not given)	FBA Mtb inh 82.9 | Mtb FBA confirm active | GDH-TPI counter-2 active
CC(=O)/C(N=Nc1nc2c([nH]1)c(=O)n(C)c(=O)n2C)=C(\C)O	none
Cn1c2ccc(F)cc2c2ncn(CC3CCCO3)c(=O)c21 (stereo not given)	FBA Mtb inh 27 | Mtb FBA confirm 176 | GDH-TPI counter-2 180
O=C(COC(=O)c1cccs1)Nc1cccc(S(=O)(=O)NC2=NCCCCC2)c1	none
CCSc1nnc(NC(=O)[C@@H](NC(=O)c2cc(OC)cc(OC)c2)C(C)C)s1	none
FC(F)(F)c1nc2cc3nc4ccccc4[nH]c3cc2n1	none
O=C(COC(=O)c1ccccc1NCCO)Nc1cccc(S(=O)(=O)NC2=NCCCCC2)c1	FBA Mtb inh 53 | Mtb FBA confirm inactive | GDH-TPI counter-2 inactive
CCn1c(=O)c2cc(C(=O)NCCCOC)sc2c2ccccc21	FBA Mtb inh 54 | Mtb FBA confirm active | GDH-TPI counter-2 186
COc1ccc(-c2ccc(-c3nc4ccc(C)cn4c3NC3CCCCC3)cc2OC)cc1	FBA Mtb inh 54 | Mtb FBA confirm active | GDH-TPI counter-2 185
COc1ccc(NC(=O)COc2nc3ccccc3nc2N2CCOCC2)c(OC)c1	none
CC1Cc2nc(SCC(=O)N3CCCC3)n(C)c(=O)c2S1 (stereo not given)	none
CCCN(CCC)CCCNC(=O)c1cc2c(=O)n(CC)c3ccccc3c2s1	FBA Mtb inh 27 | Mtb FBA confirm active | GDH-TPI counter-2 active
COc1ccc(-n2nc3ccc(N)cc3n2)cc1Cl	FBA Mtb inh 63.7 | Mtb FBA confirm 50.1 | GDH-TPI counter-2 44.0
O=C(NN=Cc1ccc(O)cc1O)c1ccccc1NS(=O)(=O)c1cccs1	FBA Mtb inh 40.8 | Mtb FBA confirm inactive | GDH-TPI counter-2 inactive
CCOC(=O)c1nc2cc3n(c(CC(C)C)c-2c1C)CC(C)=C3C	FBA Mtb inh 27 | Mtb FBA confirm 119 | GDH-TPI counter-2 88
COc1cccc(Oc2cnc(N)nc2-c2ccc(OC)cc2O)c1	none
CC(C)(C)Nc1c2ccccc2nc2ccccc12	FBA Mtb inh 42 | Mtb FBA confirm 94 | GDH-TPI counter-2 71
COc1cccc2c1cc1c(=O)n(CC(=O)N3CCCC3)nc(C)n12	FBA Mtb inh 80 | Mtb FBA confirm inactive | GDH-TPI counter-2 inactive
O=c1cc(-c2cccs2)oc2ccc(Cl)cc12	FBA Mtb inh 38, GDH-TPI counter-1 38 | Mtb FBA confirm 156 | GDH-TPI counter-2 120
CCOCCCNC(=S)NCCNc1nc2c(C)cccc2cc1C#N	FBA Mtb inh 57 (no result: CCHFV vOTU inh) | Mtb FBA confirm 33 | GDH-TPI counter-2 29
CCOC(=O)N1CCN(C(=O)C2CCN(S(=O)(=O)CC)CC2)CC1	none
COCCNc1oc(/C=C/c2cccc(OC)c2)nc1S(=O)(=O)c1ccccc1	FBA Mtb inh 47, GDH-TPI counter-1 32 | Mtb FBA confirm 123 | GDH-TPI counter-2 89
COc1cc(C#Cc2c(-c3cncn3C)n(C)c3ccc(-c4ccc(OC)nc4)cc23)cc(OC)c1	none
CC(C)c1ccc(NC(=S)N2CCN(C)CC2)cc1	FBA Mtb inh 32 | Mtb FBA confirm inactive | GDH-TPI counter-2 inactive
Cc1oc2c(C)c3oc(=O)c(CCC(=O)NCCN4CCOCC4)c(C)c3cc2c1C	none
CCCCNC(=O)Nc1nnc(-c2ccc(OCC)cc2)o1	FBA Mtb inh 29 | Mtb FBA confirm 70 | GDH-TPI counter-2 41
CCOC(=O)NN1C(=O)c2ccccc2NC1c1ccc(N(C)C)cc1 (stereo not given)	none
COc1cc(/C=N/NC(=O)c2cc(C)oc2C)ccc1O	none
CC(=O)N1N=C(c2ccc3ccccc3c2)OC1(C)C	FBA Mtb inh 68 | Mtb FBA confirm active | GDH-TPI counter-2 active
CN1C(=S)SC(C)(C)C1/[N+]([O-])=C/c1cccnc1 (stereo not given)	none
